Read-out in experiment [1]: Plasminogen activator inhibitor-1 (PAI1), SERPINE1 (gene 5054)
Kind of experiment: BSK_KF3CT_PAI1: BioMAP Diversity Plus: KF3CT Assay for Plasminogen activator inhibitor-1 (PAI1) Biomarker Activity (AID 2284252). The settings on record: primary human keratinocytes with fibroblasts. The essentials: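 Keratinocyte + dermal fibroblast co-culture (human primary); 24 h post-dose; PAI-1 by ELISA; gain-of-signal fit vs DMSO control.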

Read-out in experiment [2]: Monocyte Chemoattractant Protein-1 (MCP1), CCL2 (gene 6347)
Kind of experiment: BSK_IMphg_MCP1: BioMAP Diversity Plus: IMphg Assay for Monocyte Chemoattractant Protein-1 (MCP1) Biomarker Activity (AID 2284253). The conditions noted are these: primary human endothelial cells with macrophages. The essentials: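 ELISA readout of MCP-1 at 24 hours in IMphg co-cultures of venular endothelial cells and macrophages, normalised to DMSO; parallel cultures stained with sulforhodamine B for overt cytotoxicity.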

Read-out in experiment [3]: Interleukin-8 (IL8), CXCL8 (gene 3576)
Kind of experiment: BSK_KF3CT_IL8: BioMAP Diversity Plus: KF3CT Assay for Interleukin-8 (IL8) Biomarker Activity (AID 2284254). The settings on record: primary human keratinocytes with fibroblasts. The essentials:
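Human keratinocyte/foreskin fibroblast co-culture dosed 24 h; IL-8 measured by ELISA relative to DMSO. Parallel cultures stained with SRB for total protein to flag cytotoxicity.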

Read-out in experiment [4]: Macrophage Inflammatory Protein-1 Alpha (MIP1a), CCL3 (gene 6348)
Kind of experiment: BSK_IMphg_MIP1a: BioMAP Diversity Plus: IMphg Assay for Macrophage Inflammatory Protein-1 Alpha (MIP1a) Biomarker Activity (AID 2284255). The conditions noted are these: primary human endothelial cells with macrophages. The essentials:
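MIP-1a protein levels were quantified by ELISA after 24 h treatment of human endothelial cell–macrophage co-cultures, compared with DMSO. Parallel cultures were fixed with TCA and stained with 0.1% SRB to gauge overt cytotoxicity.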

Read-out in experiment [5]: Plasminogen activator inhibitor-1 (PAI1), SERPINE1 (gene 5054)
Kind of experiment: BSK_MyoF_PAI1: BioMAP Diversity Plus: MyoF Assay for Plasminogen activator inhibitor-1 (PAI1) Biomarker Activity (AID 2284256). The settings on record: primary human lung fibroblasts. The essentials:
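Primary human lung fibroblasts treated with chemical for 24 h; PAI-1 levels quantified by ELISA relative to DMSO. Cytotoxicity was assessed in parallel cultures by SRB total-protein staining (0.1% SRB after 10% TCA fixation, 560 nm).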

Read-out in experiment [6]: CD69, CD69 (gene 969)
Kind of experiment: BSK_IMphg_CD69: BioMAP Diversity Plus: IMphg Assay for CD69 Biomarker Activity (AID 2284257). The settings on record: primary human endothelial cells with macrophages. The essentials: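 Readout is ELISA for CD69 in primary human venular endothelial cell/macrophage co-culture, taken at 24 h post-dosing. SRB staining of parallel cultures gauged overt cytotoxicity; signal increase versus DMSO defined activity.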

Read-out in experiment [7]: Eotaxin 3, CCL26 (gene 10344)
Kind of experiment: BSK_BF4T_Eotaxin3: BioMAP Diversity Plus: BF4T Assay for Eotaxin 3 Biomarker Activity (AID 2284258). The conditions noted are these: primary human bronchial epithelial cells with fibroblasts. The essentials:
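ELISA measurement of Eotaxin-3 after 24 h chemical exposure in a bronchial epithelial/dermal fibroblast co-culture, with DMSO as baseline. Parallel SRB staining (0.1% SRB after 10% TCA fixation, 560 nm) flagged overt cytotoxicity.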

Read-out in experiment [8]: Monocyte Chemoattractant Protein-1 (MCP1), CCL2 (gene 6347)
Kind of experiment: BSK_BF4T_MCP1: BioMAP Diversity Plus: BF4T Assay for Monocyte Chemoattractant Protein-1 (MCP1) Biomarker Activity (AID 2284259). The conditions noted are these: primary human bronchial epithelial cells with fibroblasts. The essentials: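 MCP-1 ELISA readout taken 24 h after dosing in the BF4T system (bronchial epithelial cells plus dermal fibroblasts). Parallel SRB total-protein staining flagged cytotoxicity; DMSO served as baseline, positive fitting direction.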

Read-out in experiment [9]: Intercellular Adhesion Molecule 1 (ICAM1), ICAM1 (gene 3383)
Kind of experiment: BSK_BF4T_ICAM1: BioMAP Diversity Plus: BF4T Assay for Intercellular Adhesion Molecule 1 (ICAM1) Biomarker Activity (AID 2284260). The settings on record: primary human bronchial epithelial cells with fibroblasts. The essentials: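 ICAM-1 levels measured by ELISA after 24 h chemical treatment of bronchial epithelial cell/dermal fibroblast co-cultures, read against DMSO baseline. Overt cytotoxicity checked in parallel cultures by sulforhodamine B staining.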

Read-out in experiment [10]: Interleukin-8 (IL8), CXCL8 (gene 3576)
Kind of experiment: BSK_MyoF_IL8: BioMAP Diversity Plus: MyoF Assay for Interleukin-8 (IL8) Biomarker Activity (AID 2284261). The conditions noted are these: primary human lung fibroblasts. The essentials: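 Human lung fibroblast (MyoF system) cultures dosed for 24 h, then IL-8 measured by ELISA. Response taken relative to DMSO; parallel SRB total-protein staining for cytotoxicity.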

Read-out in experiment [11]: CD90, THY1 (gene 7070)
Kind of experiment: BSK_BF4T_CD90: BioMAP Diversity Plus: BF4T Assay for CD90 Biomarker Activity (AID 2284262). The conditions noted are these: primary human bronchial epithelial cells with fibroblasts. The essentials:
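CD90 levels by ELISA after 24 h treatment of human bronchial epithelial cell/dermal fibroblast cultures, analysed versus DMSO. Overt cytotoxicity checked in parallel cultures by sulforhodamine B staining.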

Read-out in experiment [12]: Interleukin-8 (IL8), CXCL8 (gene 3576)
Kind of experiment: BSK_BF4T_IL8: BioMAP Diversity Plus: BF4T Assay for Interleukin-8 (IL8) Biomarker Activity (AID 2284263). The conditions noted are these: primary human bronchial epithelial cells with fibroblasts. The essentials: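 Human bronchial epithelial cells with dermal fibroblasts co-culture; IL-8 measured by ELISA 24 hours after dosing, fitted vs DMSO. Cytotoxicity tracked in parallel cultures by SRB total-protein staining.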

Read-out in experiment [13]: Interleukin-1 alpha (IL1a), IL1A (gene 3552)
Kind of experiment: BSK_BF4T_IL1a: BioMAP Diversity Plus: BF4T Assay for Interleukin-1 alpha (IL1a) Biomarker Activity (AID 2284264). The settings on record: primary human bronchial epithelial cells with fibroblasts. The essentials:
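ELISA read-out of IL-1α from bronchial epithelial cell/dermal fibroblast co-cultures 24 h after compound addition. Increases scored against DMSO negative control. Cytotoxicity monitored by sulforhodamine B staining of parallel cultures.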

Read-out in experiment [14]: Decorin, DCN (gene 1634)
Kind of experiment: BSK_MyoF_Decorin: BioMAP Diversity Plus: MyoF Assay for Decorin Biomarker Activity (AID 2284265). The conditions noted are these: primary human lung fibroblasts. The essentials:
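Human lung fibroblast cultures were dosed for 24 h, and decorin was then measured by ELISA. Parallel cultures were stained with sulforhodamine B for total protein as a cytotoxicity check. Gain of signal was fitted relative to DMSO.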

Read-out in experiment [15]: KRT18 (gene 3875)
Kind of experiment: BSK_BF4T_Keratin818: BioMAP Diversity Plus: BF4T Assay for Keratin 818 Biomarker Activity (AID 2284266). The conditions noted are these: primary human bronchial epithelial cells with fibroblasts. The essentials: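 Keratin 8/18 levels quantified by ELISA after 24 h chemical treatment of bronchial epithelial cell/dermal fibroblast co-cultures, fitted in positive direction relative to DMSO. Parallel SRB staining tracks overt cytotoxicity.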

A short description of experiment [16]: BSK_MyoF_SRB: Viability Assessment in the BioMAP Diversity Plus: MyoF Assay (AID 2284267).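 Note: total protein by SRB absorbance in parallel cultures as cytotoxicity measure.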 The settings on record: primary human lung fibroblasts. The essentials:
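Lung fibroblast cultures, 24 h post-dose; fix 10% TCA, stain 0.1% SRB, read 560 nm. Signal = total protein as cytotoxicity measure; fitted relative to DMSO negative control.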

Read-out in experiment [17]: Matrix Metallopeptidase 1 (MMP1), MMP1 (gene 4312)
Kind of experiment: BSK_MyoF_MMP1: BioMAP Diversity Plus: MyoF Assay for Matrix Metallopeptidase 1 (MMP1) Biomarker Activity (AID 2284268). The settings on record: primary human lung fibroblasts. The essentials:
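Human lung fibroblast primary cells; MMP1 measured by ELISA 24 h after dosing, fitted in the positive direction relative to DMSO. Parallel SRB staining (0.1%, after 10% TCA fixation, 560 nm) assesses overt cytotoxicity.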

Read-out in experiment [18]: TIMP metallopeptidase inhibitor 1 (TIMP1), TIMP1 (gene 7076)
Kind of experiment: BSK_MyoF_TIMP1: BioMAP Diversity Plus: MyoF Assay for TIMP metallopeptidase inhibitor 1 (TIMP1) Biomarker Activity (AID 2284269). The settings on record: primary human lung fibroblasts. The essentials: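 Primary human lung fibroblasts, MyoF multiplex system; chemical exposure 24 h; TIMP-1 by ELISA; positive fitting direction vs DMSO control.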

Read-out in experiment [19]: Matrix Metallopeptidase 1 (MMP1), MMP1 (gene 4312)
Kind of experiment: BSK_BF4T_MMP1: BioMAP Diversity Plus: BF4T Assay for Matrix Metallopeptidase 1 (MMP1) Biomarker Activity (AID 2284270). The conditions noted are these: primary human bronchial epithelial cells with fibroblasts. The essentials:
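MMP-1 quantified by ELISA in primary human bronchial epithelial/dermal fibroblast co-cultures, 24 hours post-dosing, with DMSO as baseline; parallel sulforhodamine B staining (560 nm) tracks overt cytotoxicity.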

Read-out in experiment [20]: Matrix Metallopeptidase 3 (MMP3), MMP3 (gene 4314)
Kind of experiment: BSK_BF4T_MMP3: BioMAP Diversity Plus: BF4T Assay for Matrix Metallopeptidase 3 (MMP3) Biomarker Activity (AID 2284271). The conditions noted are these: primary human bronchial epithelial cells with fibroblasts. The essentials: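 MMP-3 level read by ELISA after 24 h chemical exposure of bronchial epithelial cell/dermal fibroblast co-cultures, fitted upward relative to DMSO. Parallel cultures stained with 0.1% SRB after TCA fixation gauge overt cytotoxicity.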

Structures are written as SMILES. Where “and” joins values, the source holds several entries; their conditions need not be identical. Equal values may be shown once. The source holds several records for some structures; these can differ, active in one and inactive in another. Calls of active or inactive are those of the source. Rule for the calls: active = hit-call score of the fitted dose curve at least 0.9, where 1 is the maximum; inactive = score below 0.9.

Turning to `C=C(C)C(=O)OCCC(F)(F)C(F)(F)C(F)(F)C(F)(F)C(F)(F)C(F)(F)F`, the outcome in experiment [1], in [2], in [3], in experiment [4], in experiment [5] and in experiment [6] was inactive. The outcome in experiment [7], in experiment [8], in experiment [9], in [10], in [11] and in experiment [12] was inactive. The result in experiment [13], in experiment [14], in experiment [15], in [16], in [17] and in experiment [18] was inactive. Besides, the outcome in experiment [19] and in experiment [20] was inactive.

By AC50 is commonly meant the concentration at which the activity in the assay is half-maximal. For `CCCCCCCCCCCCCC[N+](C)(C)C`, the AC50 was 3.69 µM (active) in experiment [5]; 9.47 µM (active) in experiment [10]; 28.4 µM (active) in [14]; 5.25 µM (active) in experiment [16]; 3.32 µM (active) in experiment [18].

With `OCCC(F)(F)C(F)(F)C(F)(F)C(F)(F)C(F)(F)C(F)(F)F`, the result in experiment [1], in experiment [2], in [3], in [4], in [5] and in experiment [6] was inactive. Also, the outcome in [7], in [8], in [9], in experiment [10], in experiment [11] and in [12] was inactive. Also, the result in experiment [13], in experiment [14], in experiment [15], in experiment [16], in experiment [17] and in [18] was inactive. For the same compound, the result in [19] and in experiment [20] was inactive. Further, in experiment [4], the AC50 is 42.4 µM (active).

As for `OCCC(F)(F)C(F)(F)C(F)(F)C(F)(F)C(F)(F)C(F)(F)C(F)(F)C(F)(F)F`, the AC50 is 15.1 µM (active) and 15.7 µM (active) in experiment [1]; 49.6 µM (active) and 45.9 µM (active) in experiment [2]; 17.1 µM (active) and 11.1 µM (active) in experiment [5]; 30 µM (active) and 7.45 µM (active) in experiment [6]; 13.5 µM (active) and 9.61 µM (active) in [7]; 21.2 µM (active) and 30 µM (active) in experiment [8]. The concentration at half-maximal activity (AC50) in experiment [9] was 30 µM (active); in experiment [10], 14.9 µM (active); in [13] it was 21.5 µM (active); in [14], 15.1 µM (active) and 14.5 µM (active); in [15], 38.6 µM (active); in [16], 15.1 µM (active) and 14.7 µM (active). Also, in [18], the concentration at half-maximal activity (AC50) was 13.1 µM (active) and 9.78 µM (active). The result in [3], in [4], in experiment [10], in experiment [11], in experiment [12] and in experiment [13] was inactive. Also, the outcome in experiment [15], in experiment [17], in experiment [19] and in [20] was inactive.

Values taken from PubChem BioAssay (EPA / NIEHS).
